# PLC-beta3 inh = PLC-beta3 (human) inhibition, primary screen; 0.18% of 370,000 active; Purified PLC-beta3, fluorogenic substrate, fluorescence; inhibition, % at 12.2 µM; Q01970; in the data active means inhibition above about 11%;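 further: 0% = median of compound wells on plate and 100% = full blocker control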
# PLCg1 inh = inhibitors of human phospholipase C gamma1; inhibition, % at 12.2 µM; purified PLC-gamma1, fluorogenic substrate, fluorescence; P19174; 0.84% of 370,000 active; in the data active means inhibition above about 9.5%
# ADAM10 inh = ADAM10 inhibition, QFRET primary screen; O14672; recombinant ADAM10, EDANS/DABCYL FRET peptide cleavage, 3 h; inhibition, % at 7 µM; 0.62% of 370,000 active; AID 720582;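 active means inhibition above a per-campaign cutoff equal to the mean of compounds falling between control-based bounds plus 3 SD, cut at about 20% in these data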;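 further: 0% = DMSO wells while the 100% control is not disclosed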
# HGIII-sPLA2 inh = Inhibits HGIII-sPLA2 liposome hydrolysis, primary screen. Q9NZ20. QFRET BODIPY PC-A2 liposome hydrolysis, fluorescence. inhibition, % at 12.2 µM. 0.56% of 370,000 active. AID 743126;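 active means inhibition above mean plus 3 SD of compounds lying within the high and low control bounds, cut at about 19% in these data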;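 further: 0% = median of test compound wells and 100% = no enzyme DMSO wells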
# ADAM17 inh = ADAM17 inhibition, QFRET primary screen; P78536; recombinant ADAM17, EDANS/DABCYL FRET peptide cleavage; inhibition, % at 6.95 µM; 0.83% of 370,000 active;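 active means inhibition above the mean of compounds lying between control limits plus 3 SD, set per campaign, cut at about 8.5% in these data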;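 further: 0% = DMSO-only wells as the low control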
# KLK7 zymogen act = proKLK7 (human) activation, primary screen | activation, % at 7 µM | purified proKLK7, EDANS-DABCYL substrate fluorescence; 100% is mature enzyme control, 0% vehicle | 0.9% of 370,000 active | P49862;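 active means activation above the mean of all tested compounds plus 3 SD, computed per campaign excluding outliers beyond control limits, cut at about 13% in these data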
# ADAM10 confirm = confirmation of inhibitors of human ADAM10 | shares compounds with ADAM10 inh | ADAM10 QFRET peptide cleavage, EDANS fluorescence | inhibition, % at 6.95 µM | 1% of 2,100 active;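 active means inhibition above about 20% chosen separately for each screening run, limit read from the data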;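 further: 0% = DMSO wells and 100% = marimastat wells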
# ADAM17 ctr = ADAM17 inhibition, counter-screen for ADAM10 exosite hits; 0.5% of 2,100 active; inhibition, % at 6.95 µM; ADAM17 QFRET peptide cleavage, EDANS fluorescence; shares compounds with ADAM10 inh;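 active means mean triplicate inhibition above the solvent-only control wells' mean plus 3 SD, cut at about 12% in these data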;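 further: 0% = DMSO wells and 100% = marimastat wells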
# ADAM10 ctr = inhibits human ADAM10 in ADAM17 exosite counter-screen | shares compounds with ADAM17 inh | 47% of 2,900 active | recombinant ADAM10, EDANS/DABCYL FRET peptide cleavage, 3 h | inhibition, % at 6.95 µM;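 active means mean inhibition over the triplicate runs exceeds the activity threshold set in the earlier primary screen, cut at about 20% in these data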;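 further: 0% = DMSO wells and 100% = marimastat wells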
# ADAM17 confirm = confirmation of inhibitors of human ADAM17 | shares compounds with ADAM17 inh | recombinant ADAM17, EDANS/DABCYL QFRET peptide cleavage | inhibition, % at 6.95 µM | 65% of 2,900 active | AID 743257;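 active means mean inhibition across replicates above the hit cutoff set in the primary screen, cut at about 8.5% in these data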;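 further: 0% = DMSO wells and 100% = marimastat wells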
# Numbers without * were called inactive; i = inactive; . = not tested or not shown. Sampled rows, rich in hits. Any-hit rate of the full collection: about 3.4%.
SMILES,PLC-beta3 inh,PLCg1 inh,ADAM10 inh,HGIII-sPLA2 inh,ADAM17 inh,KLK7 zymogen act,ADAM10 confirm,ADAM17 ctr,ADAM10 ctr,ADAM17 confirm
C=CC[C@H](CC(=O)N(CCO)Cc1ccccc1)C(=O)N[C@H](COC(=O)[C@@H](CC=C)CC(=O)OC(C)(C)C)Cc1ccccc1,3.8,3.1,14.1,-41.2,4.9,0.3,.,.,.,.
Nc1cc(OC(=O)c2c(F)cccc2Cl)nn1S(=O)(=O)c1ccccc1,0.9,7.0,28.0*,-23.6,11.8*,-0.1,7.1,1.9,18.3,11.2*
Nn1c(SCc2ccc([N+](=O)[O-])cc2)nnc1-c1n[nH]c2c1CCC2,2.3,-0.5,-7.1,1.5,-1.3,-0.4,.,.,.,.
Cc1[nH]nc2c1C(c1cccc(C(F)(F)F)c1)N(Cc1ccccc1)C2=O (configuration not stated),-0.9,-1.7,-14.7,3.5,-2.0,0.6,.,.,.,.
Clc1ccc([C@H]2OC[C@@]3(CNC4CCCCC4)CS[C@H](c4ccc(Cl)cc4)N23)cc1,1.8,1.3,9.6,7.0,1.6,-0.6,.,.,.,.
COc1ccc(-n2c(SCC(=O)Nc3ccccc3-c3ccccc3)nnc2-c2ccccc2)cc1,-2.9,5.4,17.5,2.0,7.6,-0.4,.,.,.,.
CCOc1ccc(NS(=O)(=O)c2cc(C(=O)N3CCCC3)ccc2Cl)cc1,0.6,1.9,-1.6,9.3,3.8,-0.3,.,.,.,.
CCC[C@H]1[C@@H](NCC2CCCCC2)CC[C@@]23CCCN2C(=O)CCC[C@@H]13,2.2,4.9,-0.4,9.8,1.7,.,.,.,.,.
CCOc1ccc(-n2c(SCc3cccc4ccccc34)nnc2-c2ccc(C)cc2)cc1,0.1,-0.8,-0.9,6.2,-1.0,-0.2,.,.,.,.
CCOc1ccc(NS(=O)(=O)c2cc(NC(=O)c3cccc(C)c3)ccc2Cl)cc1,4.7,-0.2,31.1*,-27.7,13.7*,0.5,7.8,3.0,31.4*,18.7*
S=C(Nc1ccc(Nc2ccccc2)cc1)NC1CCCCCC1,7.0,1.9,29.8*,0.9,10.2*,-0.2,16.7,4.4,27.6*,16.7*
COc1ccc(-n2cc(COC(=O)NCCc3ccccc3)nn2)cc1,-1.4,-1.9,-1.4,4.8,-2.8,-0.3,.,.,.,.
Cc1cccc(C(=O)Nc2cccc(NC(=O)c3ccccc3)c2)c1,1.5,5.3,25.9*,-14.4,10.3*,0.4,2.9,-0.3,15.6,10.8*
COc1ccc(NS(=O)(=O)c2ccc3oc(SCc4ccc(F)cc4)nc3c2)cc1,-0.3,0.7,25.3*,-46.0,11.4*,-0.5,7.2,4.3,22.2*,12.1*
O=C(Nc1ccc(C(F)(F)F)cc1)c1cc(S(=O)(=O)NCC2COc3ccccc3O2)ccc1F (configuration not stated),0.2,-0.4,25.3*,-14.9,12.6*,-0.8,5.5,2.0,50.6*,23.6*
O=C(c1cccs1)N1N=C(c2ccccc2)CC1c1ccc(O)cc1 (configuration not stated),-29.4,-22.5,27.2*,-52.6,16.1*,-0.2,14.0,4.2,29.9*,21.4*
Cc1cccc(Oc2cc(NC(=O)c3ccccc3)cc([N+](=O)[O-])c2)c1,-0.7,2.6,21.5*,-19.3,9.0*,0.3,7.3,2.2,17.2,12.1*
CCCc1nc2ccccc2c(C(=O)OCC(=O)Nc2ccc(S(=O)(=O)N3CCOCC3)cc2)c1CC,3.2,3.0,40.2*,-43.5,17.5*,-0.2,10.3,4.0,29.8*,18.4*
CN(C)S(=O)(=O)c1cccc(NC(=O)COC(=O)c2cccc(S(=O)(=O)N3CCc4ccccc4C3)c2)c1,2.6,7.5,23.3*,-25.2,10.8*,0.9,7.5,1.6,15.5,12.1*
O=C(NNc1ccccc1Br)C(O)(c1cccc(C(F)(F)F)c1)c1cccc(C(F)(F)F)c1,7.7,7.5,48.6*,-12.9,25.1*,-0.5,11.0,3.8,52.2*,23.4*
Cc1cccc(NS(=O)(=O)c2ccc(C3CCCCC3)cc2)c1,4.2,5.7,32.0*,-37.2,16.2*,0.6,10.0,3.7,24.5*,14.8*
CCOc1ccc(Oc2c(C)oc3cc(O)ccc3c2=O)cc1,i,-448.7,i,-17.5,-337.5,-24.8,.,.,.,.
COc1ccc(NC(=O)N2CCCC(c3nc(-c4ccc(OC)cc4)no3)C2)cc1 (configuration not stated),1.8,1.0,8.0,-15.5,2.5,0.4,.,.,.,.
CCn1c(Cn2nnc(-c3ccccc3)n2)nnc1SCc1ccc(Cl)c(Cl)c1,1.9,4.1,25.5*,-17.3,9.1*,0.4,7.7,1.9,31.9*,18.0*
CC(C)Oc1ccc(-c2csc(N3CCC(C(N)=O)CC3)n2)cc1,-4.5,3.1,-1.3,12.1,-4.0,.,.,.,.,.
Cc1ccc(C)c(-c2cc(C(=O)Nc3nccs3)c3ccccc3n2)c1,-1.4,-1.5,16.6,3.0,2.8,-0.9,.,.,.,.
C[C@H](NC(=O)c1nc[nH]c1C(=O)N[C@@H](Cc1ccccc1)C(=O)OC(C)(C)C)c1ccccc1,3.1,4.3,37.1*,3.2,17.8*,0.4,10.2,2.6,54.9*,27.9*
O=C(c1ccc(Cl)cc1)C1CCN(c2ncnc3sccc23)CC1,-0.3,3.0,-0.5,-0.7,-0.1,.,.,.,.,.
CC(=O)Nc1ccc(N(CC(O)Cn2c3ccccc3c3ccccc32)S(=O)(=O)c2ccc(C)cc2)cc1 (configuration not stated),-1.4,-0.9,29.3*,-50.2,10.2*,-1.0,9.8,3.6,41.0*,23.2*

# Compound activity as filed in PubChem BioAssay.
